In PubChem BioAssay AID624405 (Broad Institute, 2012):
Hit rate of the full screen: of about 1,900 compounds, about 250 (13%) were called active. Another 4% or so got no clear call; they are omitted.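 Rule for the calls: active = fitted curve reaches 40% rescue activity at or below the top valid dose, in every test run; inconclusive = test runs disagree, some active and some inactive; inactive = every run misses the threshold or moves the wrong way.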 Only a sample is shown. Measured potencies and affinities stand elsewhere.

Experiment: rescue of simvastatin-induced ATP loss – cell-based, C2C12 myotubes, ATP luminescence, cherry pick, dose response (AID 624405);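 note: myotubes are challenged with simvastatin at 10 µM to lower ATP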
Settings: 48 h, scaled: DMSO wells 0, geranylgeraniol wells 100; series mostly up to 19.5 µM; rescue activity (ATP increase): at the top concentration

Structure (SMILES)	rescue activity (ATP increase)
C[C@@H]1CCCCO[C@@H](CN(C)Cc2ccc(C(F)(F)F)cc2)[C@H](C)CN([C@@H](C)CO)C(=O)c2cc(NC(=O)c3ccncc3)ccc2O1	24.7% (inactive)
C[C@H]1CCCCO[C@@H](CN(C)C(=O)Nc2ccc3c(c2)OCO3)[C@@H](C)CN([C@@H](C)CO)C(=O)c2cc(NS(=O)(=O)c3cccs3)ccc2O1	12.1% (inactive)
COc1ccc(S(=O)(=O)Nc2ccc3c(c2)C(=O)N([C@@H](C)CO)C[C@H](C)[C@@H](CN(C)S(=O)(=O)c2cccs2)OCCCC[C@@H](C)O3)cc1	11.9% (inactive)
CCOc1ccc(C2SCC(=O)N2c2c(C)n(C)n(-c3ccccc3)c2=O)cc1 (stereo not given)	41.8% (inactive)
COc1ccccc1Oc1ccc2c(c1)C(=O)N(c1ccc(O)cc1)C2=O	-8.71% (inactive)
C[C@@H]1CN([C@H](C)CO)C(=O)c2cc(C#CC3CCCCC3)cnc2O[C@@H]1CN(C)C(=O)C1CCCCC1	-7.4% (inactive)
COc1ccc(Br)cc1C1SCCN1S(C)(=O)=O (stereo not given)	13% (inactive)
CCC12CC3CC(C1)CC(C(=O)NNC(N)=O)(C3)C2	14.5% (inactive)
COCCNC(=O)C(c1ccc(C)o1)N(Cc1ccc(OC)cc1)C(=O)Cn1nnc2ccccc21 (stereo not given)	14.8% (inactive)
C=CCOc1ccc(/C(CC)=N/O)cc1OC	-3.5% (inactive)
CS(=O)(=O)N(CC(=O)NCc1ccco1)c1ccc(OCc2ccccc2)cc1	23.1% (inactive)
COc1cccc(NC(=O)N(C)C[C@H]2Oc3ncc(C#Cc4ccc(F)cc4)cc3C(=O)N([C@@H](C)CO)C[C@@H]2C)c1	19.9% (inactive)
CC(C)NC(=O)N1[C@H](CO)[C@@H](c2ccc(-c3ccc(F)cc3)cc2)[C@@H]1C#N	37.9% (inactive)
COc1ccc(-c2ccc([C@H]3[C@@H](C#N)N(C(=O)NC4CCCCC4)[C@@H]3CO)cc2)cc1	39% (inactive)
N#C[C@H]1[C@H](c2ccc(-c3ccc(F)cc3)cc2)[C@@H](CO)N1C(=O)Cc1ccccc1	32.6% (inactive)
CC(C)NC(=O)N1[C@@H](C#N)[C@H](c2ccc(-c3ccc(F)cc3)cc2)[C@@H]1CO	23.1% [at 21 µM] (inactive)
CC(C)NC(=O)N1[C@H](C#N)[C@@H](c2ccc(-c3ccc(F)cc3)cc2)[C@@H]1CO	32.4% [at 21 µM] (inactive)
COc1ccc(CC(=O)NC(CC(=O)O)c2cccc([N+](=O)[O-])c2)cc1 (stereo not given)	36.5% (inactive)
N#Cc1ccc(Oc2ccc(/C=N/O)cn2)cc1	32.7% (inactive)
COc1ccc(N2CCN(C(=O)COc3ccc4c(C)cc(=O)oc4c3C)CC2)cc1	-26.7% (inactive)
C[C@H]1CN([C@@H](C)CO)C(=O)c2cc(NS(=O)(=O)c3ccc(Cl)cc3)ccc2O[C@H]1CN(C)S(=O)(=O)c1cccs1	33.6% (inactive)
C[C@@H]1CN([C@@H](C)CO)C(=O)c2cc(NC(=O)Nc3ccc(F)cc3)ccc2O[C@@H](C)CCCCO[C@@H]1CN(C)S(=O)(=O)c1cccs1	6.85% (inactive)
COCCCn1cnc2c(c1=O)c1nc3ccccc3nc1n2-c1ccccc1	38.6% (inactive)
C[C@@H]1CN([C@@H](C)CO)C(=O)Cc2cc(NC(=O)Cn3cnnn3)ccc2O[C@H]1CN(C)Cc1ccc(Oc2ccccc2)cc1	-3.67% (inactive)
COc1ccc(N2Nc3n[nH]c(N)c3N2)cc1	9.38% (inactive)
C[C@@H]1CCCCO[C@H](CN(C)Cc2ccc(C(F)(F)F)cc2)[C@H](C)CN([C@@H](C)CO)C(=O)c2cc(NC(=O)c3ccncc3)ccc2O1	1.14% (inactive)
O=C(NC1CCN(C(=O)NCc2ccccc2)CC1)c1ccco1	12.3% (inactive)

Structure (SMILES)	rescue activity (ATP increase)
COc1ccc(-c2cnc3c(c2)C(=O)N([C@H](C)CO)C[C@H](C)[C@H](CN(C)S(=O)(=O)c2ccc(C)cc2)O3)cc1	29.7% (inactive)
Cc1noc(C)c1NC(=O)Nc1ccc2c(c1)CC(=O)N([C@H](C)CO)C[C@@H](C)[C@@H](CN(C)Cc1ccc(Cl)c(Cl)c1)O2	35.3% (inactive)
O=CN1CCC(=O)N(Cc2ccccc2)c2ccccc21	-9.7% (inactive)
Cc1cccc(NC(=O)c2ccc(OC3CSC3)cc2)c1	-47.3% (inactive)
COc1cc(NC(=O)c2ccccc2)c(OC)cc1Cl	-8.34% (inactive)
COc1ccc(C2NC(C(=O)O)Cc3c2[nH]c2ccccc32)cc1OC (stereo not given)	2.94% (inactive)
O=C1C[C@@H]2c3c(cccc3CN1Cc1ccc(Br)cc1)C[C@@H](O)[C@H]2O	24.6% (inactive)
O=C1C[C@@H]2c3c(cccc3CN1Cc1ccc(Cl)cc1)C[C@@H](O)[C@H]2O	14.1% (inactive)
COc1ccc(CN2[C@H](CO)[C@H]3c4ccccc4N(C(=O)c4ccccc4)C[C@H]32)cc1	21.3% (inactive)
O=C(CSc1nc2ccccc2[nH]1)Nc1ccc2c(c1)OCCO2	-4.52% (inactive)
CCOc1ccc(NC(=O)CN(Cc2ccccc2)S(C)(=O)=O)cc1	-3.7% (inactive)
CCOC(=O)Cc1nnc(NC(=O)COc2ccc(OC)cc2)s1	-12.6% (inactive)
Cc1cccc(Nc2nc(CC(=O)O)cs2)c1	-21.3% (inactive)
C[C@@H]1CN([C@H](C)CO)C(=O)c2cc(C3=CCCCC3)cnc2O[C@@H]1CN(C)C(=O)c1ccccn1	5.53% (inactive)
C[C@H]1CN([C@@H](C)CO)C(=O)c2cc(NC(=O)Cc3cn(C)c4ccccc34)ccc2O[C@@H]1CN(C)S(=O)(=O)c1cccs1	15.3% (inactive)
Cc1cc(C)nc(N2CCCC(C(=O)NCc3cccs3)C2)n1 (stereo not given)	-1.73% (inactive)
S=C(NCc1ccc(Cl)cc1)Nc1ccccc1	12% (inactive)
COc1ccc(S(=O)(=O)Nc2ccc3c(c2)CC(=O)N([C@H](C)CO)C[C@H](C)[C@@H](CN(C)Cc2ccc(C(F)(F)F)cc2)O3)cc1	26.2% (inactive)
Cn1c(-c2sc3cc(C(F)(F)F)cnc3c2-c2cccnc2)n[nH]c1=S	32.8% (inactive)
CC1(C)CC(C(=O)Nc2nccs2)CCO1 (stereo not given)	0.246% (inactive)
C[C@@H]1CN([C@@H](C)CO)C(=O)c2cc(NS(=O)(=O)c3cccs3)ccc2O[C@H]1CN(C)S(=O)(=O)c1ccc(Cl)cc1	10.6% [at 21 µM] (inactive)
COc1ccc(OC)c(S(=O)(=O)Nc2ccccc2C)c1	1.7% (inactive)
CCCOn1nnnc1-c1ccccc1	36.3% (inactive)
C[C@@H]1CCCCO[C@H](CN(C)C(=O)Nc2cccc3ccccc23)[C@H](C)CN([C@@H](C)CO)C(=O)c2cc(NS(=O)(=O)c3ccc(Cl)cc3)ccc2O1	9.78% (inactive)
CC1CCN(c2ncnc3c2cnn3Cc2ccc(Cl)cc2)CC1	30.3% (inactive)
C[C@H]1CN([C@@H](C)CO)C(=O)c2cc(C3=CCCCC3)cnc2O[C@@H]1CN(C)Cc1ccccc1F	14.8% (inactive)
COc1ccccc1OCCNC1CCCC1	13% (inactive)

Structure (SMILES)	rescue activity (ATP increase)
C[C@@H]1CN([C@H](C)CO)C(=O)Cc2cc(NS(=O)(=O)c3cn(C)cn3)ccc2O[C@@H]1CN(C)Cc1ccc(-c2ccccc2)cc1	26.4% (inactive)
O=C(Cn1cnc2c(cnn2-c2ccccc2)c1=O)c1ccc(Cl)cc1	30.3% (inactive)
CCOC(=O)c1nn(-c2cccc(Cl)c2)c(C)c1C(C)=O	17.9% (inactive)
COc1ccc(NC(=O)Nc2cccc3c2O[C@@H](CN(C)C(=O)Nc2cccc4ccccc24)[C@@H](C)CN([C@H](C)CO)C3=O)cc1	4.56% (inactive)
C[C@@H]1CN([C@@H](C)CO)C(=O)c2cc(N(C)C)ccc2O[C@H]1CN(C)Cc1ccc(-c2ccccc2)cc1	9.05% [at 21 µM] (inactive)
Oc1ccccc1/C=N/c1c(-c2ccco2)nc2ccccn12	-96% (inactive)
CC(c1nc2ccccc2c(=O)[nH]1)N1CCN(C)CC1 (stereo not given)	-6.72% (inactive)
C[C@H]1CN([C@@H](C)CO)C(=O)c2cc(NS(=O)(=O)c3cccs3)ccc2O[C@H]1CN(C)Cc1ccc(Cl)c(Cl)c1	0.067% (inactive)
O=C(Nc1ccc(S(=O)(=O)N2CCCCC2)cc1)c1ccco1	-19.1% (inactive)
O=C(NCc1ccco1)C1CCCN(S(=O)(=O)c2ccccc2)C1 (stereo not given)	12.2% (inactive)
C[C@H](CO)N1C[C@H](C)[C@H](CN(C)Cc2ccc(C(=O)Nc3ccccc3N)cc2)Oc2ccc(NC(=O)Cn3cnnn3)cc2C1=O	35.1% [at 21 µM] (inactive)
C[C@H]1CN([C@@H](C)CO)C(=O)c2cc(NC(=O)Cc3cn(C)c4ccccc34)ccc2O[C@@H]1CN(C)Cc1ccc(C(F)(F)F)cc1	21.4% (inactive)
C[C@@H]1CN([C@H](C)CO)C(=O)c2cc(NC(=O)Cc3cn(C)c4ccccc34)ccc2O[C@H]1CN(C)Cc1ccc(-c2ccccc2)cc1	24.7% (inactive)
CC(=O)N(C)c1ccc(OCC(O)COc2ccc(N(C)C(C)=O)cc2)cc1	4.59% (inactive)
Cc1cccc(NC(=O)C2CCCN(S(=O)(=O)c3cccc4nsnc34)C2)n1 (stereo not given)	20.1% (inactive)
CN(C(=O)c1ccc(NC(=O)Cc2ccc(NC(=O)C3CCN(C(=O)CCc4ccccc4)CC3)cc2)cc1)C1CC1	11.6% (inactive)
CCCc1cc(Nc2c(C)n(C)n(-c3ccccc3)c2=O)n2c(nc3ccccc32)c1C#N	2.07% (inactive)
Cc1ccc(S(=O)(=O)Nc2cccc3c2O[C@@H](CN(C)Cc2ccc(C(F)(F)F)cc2)[C@H](C)CN([C@H](C)CO)C3=O)cc1	33.9% (inactive)
C[C@@H]1CCCCO[C@@H](CN(C)S(=O)(=O)c2ccc(Cl)cc2)[C@H](C)CN([C@H](C)CO)C(=O)c2cc(NS(C)(=O)=O)ccc2O1	-1.19% (inactive)
O=C(Nc1ccc(NC(=O)c2ccco2)nc1)c1ccccn1	-75.5% (inactive)
COc1ccc(NC(=O)Nc2ccc3c(c2)C(=O)N([C@@H](C)CO)C[C@@H](C)[C@H](CN(C)Cc2ccc(C(F)(F)F)cc2)OCCCC[C@H](C)O3)cc1	-26% (inactive)
O=C(NCC12CC3CC(CC(C3)C1)C2)c1nn2c(c1Cl)NC(c1ccco1)CC2C(F)(F)F (stereo not given)	2.04% (inactive)
COc1ccc(NC(=O)Nc2ccc3c(c2)C(=O)N([C@H](C)CO)C[C@H](C)[C@@H](CN(C)Cc2ccc(C(F)(F)F)cc2)OCCCC[C@@H](C)O3)cc1	-5.5% (inactive)
COc1ccc(NC(=O)N(C)C[C@H]2Oc3c(NC(=O)Nc4cccc5ccccc45)cccc3C(=O)N([C@H](C)CO)C[C@H]2C)cc1	-7.61% (inactive)
Cc1noc(C)c1S(=O)(=O)N(C)C[C@H]1Oc2ccc(NC(=O)Nc3cccc4ccccc34)cc2CC(=O)N([C@H](C)CO)C[C@@H]1C	4.95% (inactive)
COc1ccccc1N1CCN(Cc2nc3ccsc3c(=O)[nH]2)CC1	-27.8% (inactive)
